Measurements published in PubChem BioAssay (EPA / NIEHS).
Some structures have more than one record in an assay (separate samples or runs), and their calls can disagree. Calls of active or inactive are those of the source. Rule for the calls: active = hit-call score of the fitted dose curve at least 0.9, where 1 is the maximum; inactive = score below 0.9.

Test: ATG_NFI_CIS: Attagene CIS-FACTORIAL HepG2 Assay for human Nuclear Factor I (NFI) (AID 2282989)
Details: HepG2 cis-regulatory reporter, NFI response element transcription; actives raise or lower the signal
Protocol: ATG_CIS is a cell-based, multiplexed-readout assay that uses HepG2, a human liver cell line, with measurements taken at 24 hours after chemical dosing in a 24-well plate.ATG_NFI_CIS is one of 52 assay component(s) measured or calculated from the ATG_CIS assay. It is designed to make measurements of mRNA induction, a form of inducible reporter, as detected with fluorescence intensity signals by Reverse transcription polymerase chain reaction (RT-PCR) and Capillary electrophoresis technology.Data from the assay component ATG_NFI_CIS was analyzed into 1 assay endpoint. This assay endpoint, ATG_NFI_CIS, was analyzed with bidirectional fitting relative to DMSO as the negative control and baseline of activity. Using a type of inducible reporter, measures of mRNA for gain or loss-of-signal activity can be used to understand the reporter gene at the transcription factor-level as they relate to the gene NFIA. Furthermore, this assay endpoint can be referred to as a primary readout, because this assay has produced multiple assay endpoints where this one serves a reporter gene function. To generalize the intended target to other relatable targets, this assay endpoint is annotated to the dna binding intended target family, where the subfamily is nuclear factor I.
Human liver HepG2 cells are transiently transfected with multiple reporter transcription units (MRTUs) in 6-well plates using FuGene 6 reagent (Roche; 3 ml FuGene/1 mg DNA). The MRTU constructs are regulated by a cis-regulating element (promoter). […] A major difference between the CIS and TRANS system is that in CIS activities of endogenous TFs are measured, whereas the TRANS assay evaluates changes in activities of exogenous, chimeric NR-Gal4 proteins. […] At the end of 24 hour incubation, total RNA was isolated using TriZol reagent (Invitrogen). The isolated RNA is then reverse-transcribed using oligo(dT) primer and Mo-MLV reverse transcriptase (Invitrogen) with DNAse I (Ambion) treatment for 30 min. The one-tenth of the produced cDNA was amplified by PCR using Taq DNA polymerase (Invitrogen) and two reporter sequence-specific primers. The PCR products were fluorescently labeled by primer extension with 6-arboxyfluorescein (6-FAM) 5'-labeled reporter sequence-specific primer (2 min at 95 C, 20 s at 68 C and 10 min at 72 C) and these products were digested with 5U of HpaI (New England Biolabs) for 2h at 37 C. The fragments were purified using Qiaquick PCR columns (Qiagen), analyzed on an ABI 3130xL genetic analyzer (Applied Biosystems) with peak positions identified by using a set of X-rhodamine (ROX)-labeled MapMarker1000 molecular weight standards (BioVentures). The raw capillary electrophoresis data was processed using Attagraph software (Attagene).

| Compound | outcome | AC50 |
| --- | --- | --- |
| CC(=[OH+])/C=C(/C)[O-].CC(=[OH+])/C=C(/C)[O-].CC(=[OH+])/C=C(/C)[O-].[Al] | inactive | – |
| Oc1c(I)cc(I)cc1I | inactive | – |
| O=[N+]([O-])c1ccc2c3c(cccc13)CC2 | inactive | – |
| O=P(O)(O)CN(CP(=O)(O)O)CP(=O)(O)O | inactive | – |
| CC(Br)C(=O)O (stereo not given) | inactive | – |
| O=C1C2(Cl)C3(Cl)C4(Cl)C(Cl)(Cl)C5(Cl)C3(Cl)C1(Cl)C5(Cl)C24Cl (stereo not given) | inactive | 17.2 µM (active) |
| O=C(c1ccccc1)C(Cl)Cl | – | 25.1 µM (active) |
| C[C@]12CCC(=O)C[C@@H]1CC[C@@H]1[C@@H]2CC[C@]2(C)[C@@H](O)CC[C@@H]12 | inactive | – |
| CCCCCCCCCl | inactive | – |
| ClCCBr | inactive | – |
| COc1ccc(C=O)cc1OC | inactive | – |
| COc1cccc(C=O)c1 | inactive | – |
| CC(=O)c1cc(C(C)(C)C)cc2c1CCC2(C)C | – | 74.2 µM (active) |
| CCC[CH2][Sn]([CH2]CCC)([CH2]CCC)[O]C(=O)c1ccccc1 | inactive | – |
| CC(=O)OC(c1ccccc1)C(Cl)(Cl)Cl (stereo not given) | inactive | – |
| O=[N+]([O-])c1ccc(O)c([N+](=O)[O-])c1 | inactive | – |
| c1ccc(N=NNc2ccccc2)cc1 | – | 180 µM (active) |
| C[C@@H](Oc1ccc(Cl)cc1Cl)C(=O)O | inactive | – |
| CCOP(=S)(OCC)SCCS(=O)(=O)CC | inactive | – |

| Compound | outcome | AC50 |
| --- | --- | --- |
| CCNc1nc(NC(C)(C)C)nc(SC)n1 | inactive | – |
| Nc1ccc(N=Nc2ccc(-c3ccc(N=Nc4c(S(=O)(=O)O)cc5cc(S(=O)(=O)O)c(N=Nc6ccccc6)c(O)c5c4N)cc3)cc2)c(N)c1 | inactive | – |
| COc1cc(-c2ccc(N)c(OC)c2)ccc1N | inactive | 79.8 µM (active) |
| CC(C)(OO)c1ccccc1 | inactive | – |
| C[C@]12CC[C@H](O)CC1=CC[C@@H]1[C@@H]2CC[C@]2(C)C(=O)CC[C@@H]12 | inactive | – |
| Nc1cccc(Cl)c1 | inactive | – |
| CCC[CH2][Sn]([Cl])([Cl])[Cl] | inactive | – |
| O=C(O)Cc1ccccc1 | inactive | – |
| CCSC(C)CC1CC(=O)C(C(CC)=NOC/C=C/Cl)=C(O)C1 (stereo not given) | inactive | – |
| NC(=S)Nc1ccccc1 | inactive | – |
| COP(=S)(OC)Oc1ccc(Sc2ccc(OP(=S)(OC)OC)cc2)cc1 | inactive | – |
| O=C(O)C(Cl)(Cl)Cl | inactive | – |
| c1cc[c]([Hg][c]2ccccc2)cc1 | – | 20.6 µM (active) |
| Cc1ccccc1N | inactive | – |
| COc1ccccc1OC | inactive | – |
| O=C(O)C(F)(F)C(F)(F)C(F)(F)C(F)(F)C(F)(F)C(F)(F)C(F)(F)C(F)(F)C(F)(F)C(F)(F)F | inactive | 157 µM (active) |
| CC12CC1(C)C(=O)N(c1cc(Cl)cc(Cl)c1)C2=O (stereo not given) | inactive | – |
| ClC(Cl)=C(Cl)C(Cl)=C(Cl)Cl | – | 163 µM (active) |
